The list is not random: actives were taken first. Their share in the collection is about 1.2%.
Avidin bead fluor = avidin bead compound fluorescence profile. hit rate 0.38% among 220,000. Avidin beads, compound fluorescence 488/530 nm, flow cytometry; stronger effect = higher value. fluorescence (KMESF) at 10 µM. AID 1775; in the data active = fluorescence above about 47
RGS8-Gao reg = human RGS8-Galphao interaction regulation; P09471; multiplexed bead flow cytometry, RGS8-Galphao binding; actives lie on both sides; response (percent of control binding), % at 10 µM; hit rate 0.34% among 220,000; AID 1423; in the data active = response below about 60% or above about 140%; inactive = in between;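 also: Galphao activated as the GDP aluminium fluoride complex binding bead-coupled RGS8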
Target sequence (P09471 whole entry, looked up): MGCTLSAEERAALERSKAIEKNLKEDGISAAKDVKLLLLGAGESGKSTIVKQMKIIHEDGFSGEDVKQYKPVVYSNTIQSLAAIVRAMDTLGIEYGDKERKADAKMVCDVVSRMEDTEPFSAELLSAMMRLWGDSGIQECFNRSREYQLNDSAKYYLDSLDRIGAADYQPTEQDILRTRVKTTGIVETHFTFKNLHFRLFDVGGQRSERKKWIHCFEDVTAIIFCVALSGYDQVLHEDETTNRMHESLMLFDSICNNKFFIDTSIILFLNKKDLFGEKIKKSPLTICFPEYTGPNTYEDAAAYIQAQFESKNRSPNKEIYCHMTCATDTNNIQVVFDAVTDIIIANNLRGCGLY
GSH fluor = compound fluoresces at 488/530 nm on GSH beads | GSH beads flow cytometry, compound fluorescence 488/530 nm; stronger effect = higher value | fluorescence (KMESF) at 10 µM | hit rate 0.25% among 190,000 | AID 1776; in the data active = fluorescence above about 89;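 also: glutathione beads carrying GST-tagged Bcl family fusion proteins plus one bare bead set; values are compound well signal with DMSO vehicle wells as background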
RGS16-Gao = regulators of human RGS16-Galphao interaction; bead-based flow cytometry RGS16-Galphao binding, fluorescence; actives lie on both sides; hit rate 0.38% among 220,000; binding response (% of control), % at 10 µM;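 also: Galphao activated by GDP with aluminum fluoride before binding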
RGS4-Gao reg = modulates binding of RGS4 to human Galphao; Multiplexed bead flow cytometry; actives lie on both sides; hit rate 0.33% among 220,000; AID 1415; binding response (% of control), % at 10 µM; P09471; in the data active = binding response below about 49% or above about 150%; inactive = in between;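 also: fluorescent Galphao activated with aluminum fluoride binding bead-coupled RGS4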
RGS7-Gao reg = modulates binding of RGS7 to human Galphao. binding response (% of control), % at 10 µM. hit rate 0.35% among 220,000. AID 1439. Multiplexed bead flow cytometry; actives lie on both sides. P09471; in the data active = binding response below about 49% or above about 150%; inconclusive = no clear call, values can overlap the other calls; inactive = in between;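 also: fluorescent Galphao held in activated GDP-AlF4 state binding bead-coupled RGS7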
RGS4-Gao HTS = modulates binding between human RGS4 and Galphao; shares compounds with RGS16-Gao; multiplexed bead flow cytometry, RGS–Galpha-o binding; RGS4–Galpha-o binding response, % at 10 µM; hit rate 99% among 1,600;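 also: fluorescently labeled Galpha-o bound to GDP with aluminium fluoride binding biotinylated RGS beads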
Target sequence (P09471 whole entry, looked up): as above
Target sequence (P49798 whole entry, looked up): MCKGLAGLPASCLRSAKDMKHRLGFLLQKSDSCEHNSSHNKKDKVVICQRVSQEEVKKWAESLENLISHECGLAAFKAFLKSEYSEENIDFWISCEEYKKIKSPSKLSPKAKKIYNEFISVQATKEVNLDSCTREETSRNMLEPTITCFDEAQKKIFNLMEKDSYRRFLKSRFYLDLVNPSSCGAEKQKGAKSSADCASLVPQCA
Avidin counter = biotin-avidin bead binding disruption counter-screen | streptavidin beads, fluorescein-biotin binding, flow cytometry | 1,700 tested, under 10 active | shares compounds with RGS16-Gao | AID 1783 | inhibition, % at 10 µM;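 active = inhibition above 50%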;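 also: median green fluorescence of gated singlet beads compared with DMSO control wells; 0% = DMSO wells and 100% = complete loss of bead fluorescence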
RGS8-Gao confirm = confirmation of regulators of human RGS8-Galphao interaction; shares compounds with RGS16-Gao; bead-based flow cytometry RGS8-Galphao binding, fluorescence; actives lie on both sides; binding response (% of control), % at 10 µM; hit rate 3% among 1,700; AID 1836; in the data active = binding response below about 72% or above about 130%; inactive = in between;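 also: Galphao activated as GDP AlF4 complex before binding bead RGS8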
RGS7-Gao single = confirmation of regulators of human RGS7-Galphao interaction; AID 1837; bead-based flow cytometry RGS7-Galphao binding; actives lie on both sides; shares compounds with RGS16-Gao; hit rate 7.8% among 1,700; response (percent of control binding), % at 10 µM; in the data active = response below about 75% or above about 130%; inactive = in between;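 also: fluorescent Galphao activated with GDP and aluminum fluoride binding bead-coupled RGS7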
RGS16-Gao single = RGS16-Galphao interaction regulation, single point confirmation. shares compounds with RGS16-Gao. bead-based flow cytometry, RGS16-Galphao binding; actives lie on both sides. response (% of control binding), % at 10 µM. hit rate 4% among 1,700; in the data active = response below about 74% or above about 130%; inactive = in between;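 also: Galphao activated as the GDP aluminium fluoride complex binding bead-coupled RGS16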
RGS4-Gao single = confirmation of regulators of human RGS4-Galphao interaction | RGS4-Galphao binding, multiplexed bead flow cytometry; actives lie on both sides | binding response (% of control), % at 10 µM | hit rate 4% among 1,700 | shares compounds with RGS16-Gao; in the data active = binding response below about 74% or above about 130%; inactive = in between
RGS19-Gao single = RGS19-Galphao interaction regulation, single point confirmation. shares compounds with RGS16-Gao. bead-based flow cytometry RGS19-Galphao binding; actives lie on both sides. response (percent of control binding), % at 10 µM. hit rate 5% among 1,700. AID 1841; in the data active = response below about 50% or above about 160%; inactive = in between;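 also: 100% = no compound control and 0% = blank background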
Starred values were filed as active, the others as inactive; [ ] = another dose, or the depositor's remark. Unless noted, no rule for the calls is given here.

What do the screens show for `CCOC(=O)c1ccccc1NC(=O)CN(c1ccc(OCC)cc1)S(C)(=O)=O`?
Avidin bead fluor: 9; RGS8-Gao reg: 81.8; GSH fluor: 12; RGS16-Gao: 36.1; RGS4-Gao reg: 90.4; RGS7-Gao reg: 93.1

What do the screens show for `Cc1ccc(-n2c(SCC(=O)NCc3ccco3)nc3c([nH]c4ccccc43)c2=O)cc1`?
Avidin bead fluor: -1; RGS8-Gao reg: 6.5*; GSH fluor: 17; RGS16-Gao: -4.2*; RGS4-Gao reg: -3.0*; RGS7-Gao reg: -10.8*; Avidin counter: 0.7; RGS8-Gao confirm: 111.2; RGS7-Gao single: 118.8; RGS16-Gao single: 110.6; RGS4-Gao single: 113.1; RGS19-Gao single: 106.0

What do the screens show for `C/C(=N\Nc1ccc2nncn2n1)c1ccc(Br)s1`?
Avidin bead fluor: 9; RGS8-Gao reg: 98.9; RGS16-Gao: 98.2; RGS4-Gao reg: 97.4; RGS7-Gao reg: inconclusive

How did C=COC(=O)c1sc2nc(C)cc(C)c2c1N do in these assays?
Avidin bead fluor: 6; RGS8-Gao reg: 94.6; RGS16-Gao: 90.0; RGS4-Gao reg: 89.2; RGS7-Gao reg: inconclusive

Results for O=C(NCc1cccnc1)c1ccc(COc2ccc(Cl)cc2Cl)o1 ?
Avidin bead fluor: 10; RGS8-Gao reg: 98.8; GSH fluor: 19; RGS16-Gao: 101.0; RGS4-Gao reg: 101.1; RGS7-Gao reg: 99.0

What do the screens show for `CCN(CC)CCN1C(=O)c2ccccc2NC1c1ccc(F)cc1` (stereo not drawn)?
Avidin bead fluor: 37; RGS8-Gao reg: 100.7; GSH fluor: 25; RGS16-Gao: 102.0; RGS4-Gao reg: 98.9; RGS7-Gao reg: 99.8

How did COc1ccc(OC)c(/C(O)=C/C(=O)C(=O)Nc2cc(C)ccc2OC)c1 do in these assays?
Avidin bead fluor: -1; RGS8-Gao reg: 81.9; GSH fluor: 29; RGS16-Gao: 709.8; RGS4-Gao reg: 48.8*; RGS7-Gao reg: 67.9; Avidin counter: 0.1; RGS8-Gao confirm: 88.9; RGS7-Gao single: 75.5*; RGS16-Gao single: 86.7; RGS4-Gao single: 83.7; RGS19-Gao single: 127.0

What do the screens show for `C#CCOC(=O)C(NC(=O)c1ccccc1)=C(C)C`?
Avidin bead fluor: 0; RGS8-Gao reg: 82.7; GSH fluor: 40; RGS16-Gao: -38.4*; RGS4-Gao reg: 77.8; RGS7-Gao reg: 89.7; RGS4-Gao HTS: 77.8*; Avidin counter: 1.0; RGS8-Gao confirm: 102.6; RGS7-Gao single: 102.4; RGS16-Gao single: 102.5; RGS4-Gao single: 101.8; RGS19-Gao single: 101.1

What do the screens show for `CN(C)c1cccc(C(=O)Nc2cc(C(F)(F)F)ccc2-n2cnc3ccccc32)c1`?
Avidin bead fluor: 8; RGS8-Gao reg: 126.5; GSH fluor: 14; RGS16-Gao: 196.9*[activator]; RGS4-Gao reg: 106.1; RGS7-Gao reg: 115.4; RGS4-Gao HTS: 106.1*; Avidin counter: 0.3; RGS8-Gao confirm: 99.9; RGS7-Gao single: 97.4; RGS16-Gao single: 97.6; RGS4-Gao single: 99.5; RGS19-Gao single: 102.5

What do the screens show for `COCCCNC(CC(=O)Nc1ccc(OC)cc1OC)C(=O)O` (stereo not drawn)?
GSH fluor: 55; Avidin counter: 0.6; RGS8-Gao confirm: 104.4; RGS7-Gao single: 107.2; RGS16-Gao single: 106.3; RGS4-Gao single: 103.2; RGS19-Gao single: 96.4

How did Cc1ccc(NC(=O)Nc2ccccc2CC[N+](=O)[O-])cc1 do in these assays?
Avidin bead fluor: 21; RGS8-Gao reg: 149.2*[activator]; GSH fluor: 10; RGS16-Gao: 270.3; RGS4-Gao reg: 116.5; RGS7-Gao reg: 118.3; RGS4-Gao HTS: 116.5*; Avidin counter: -0.3; RGS8-Gao confirm: 102.6; RGS7-Gao single: 100.8; RGS16-Gao single: 101.8; RGS4-Gao single: 102.4; RGS19-Gao single: 93.9

Results for Cn1c(=O)c2c(nc(NCCO)n2CCc2ccccc2)n(C)c1=O ?
Avidin bead fluor: 3; RGS8-Gao reg: 91.5; GSH fluor: 15; RGS16-Gao: 69.2; RGS4-Gao reg: 90.1; RGS7-Gao reg: 94.1

What do the screens show for `CC(=O)c1ccc(NC(=O)Nc2ccc(Br)cc2C)cc1`?
Avidin bead fluor: 76*; RGS8-Gao reg: 87.5; GSH fluor: 20; RGS16-Gao: 183.9*[activator]; RGS4-Gao reg: 204.1*[activator]; RGS7-Gao reg: 216.5*[activator]; Avidin counter: 0.4; RGS8-Gao confirm: 97.8; RGS7-Gao single: 94.6; RGS16-Gao single: 100.0; RGS4-Gao single: 98.6; RGS19-Gao single: 87.1

Results for O=C(Nc1ccc2c(c1)N(Cc1ccccc1)C(=O)c1ccccc1S2)NC1CC1 ?
Avidin bead fluor: 8; RGS8-Gao reg: 88.6; GSH fluor: 24; RGS16-Gao: 75.0; RGS4-Gao reg: 89.5; RGS7-Gao reg: 94.3

What do the screens show for `CC(C)Oc1ccc(Cc2cnc(N)nc2N)cc1`?
Avidin bead fluor: 8; RGS8-Gao reg: 163.2*[activator]; GSH fluor: 40; RGS16-Gao: inactive; RGS4-Gao reg: 136.6; RGS7-Gao reg: 132.0; RGS4-Gao HTS: 136.6*; Avidin counter: -0.3; RGS8-Gao confirm: 103.8; RGS7-Gao single: 103.1; RGS16-Gao single: 102.4; RGS4-Gao single: 103.6; RGS19-Gao single: 100.4

Results for CS(=O)(=O)N(CC(=O)Nc1cccnc1)c1ccc2c(c1)OCCO2 ?
Avidin bead fluor: 9; RGS8-Gao reg: 108.7; GSH fluor: 35; RGS16-Gao: 139.9; RGS4-Gao reg: 109.1; RGS7-Gao reg: 101.3

Compound activity: PubChem, NMMLSC
